Three compounds from PubChem BioAssay (EPA / NIEHS) can be followed below.

Read-out in test [1]: Interleukin-1 alpha (IL1a), IL1A (gene 3552)
The experiment in a line: BSK_KF3CT_IL1a: BioMAP Diversity Plus: KF3CT Assay for Interleukin-1 alpha (IL1a) Biomarker Activity (AID 2283070). Particulars: primary human keratinocytes with fibroblasts; actives raise or lower the signal. In a few lines:
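Readout is IL-1a level by ELISA, compared bidirectionally with DMSO as baseline. Cells: human keratinocytes co-cultured with foreskin fibroblasts, harvested 24 h post-dose.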

Read-out in test [2]: TIMP metallopeptidase inhibitor 2 (TIMP2), TIMP2 (gene 7077)
Put plainly: BSK_KF3CT_TIMP2: BioMAP Diversity Plus: KF3CT Assay for TIMP metallopeptidase inhibitor 2 (TIMP2) Biomarker Activity (AID 2283071). The following applies: primary human keratinocytes with fibroblasts; actives raise or lower the signal. The method, boiled down: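 TIMP-2 measured by ELISA at 24 h in human keratinocyte/fibroblast primary co-cultures exposed to chemicals. Both increases and decreases were fitted against DMSO. Parallel cultures were stained with SRB for total protein as an overt-cytotoxicity check.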

Read-out in test [3]: Transforming growth factor beta 1 (TGFb1), TGFB1 (gene 7040)
The experiment in a line: BSK_KF3CT_TGFb1: BioMAP Diversity Plus: KF3CT Assay for Transforming growth factor beta 1 (TGFb1) Biomarker Activity (AID 2283072). The following applies: primary human keratinocytes with fibroblasts; actives raise or lower the signal. In a few lines:
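ELISA quantifies TGF-b1 at 24 h post-dose in a primary human skin co-culture of keratinocytes and fibroblasts, with gain or loss judged against DMSO. Parallel SRB total-protein staining flags overt cytotoxicity.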

Read-out in test [4]: C-C motif chemokine 2 (Homo sapiens) (UniProt P13500)
Put plainly: BSK_KF3CT_MCP1: BioMAP Diversity Plus: KF3CT Assay for Monocyte Chemoattractant Protein 1 (MCP1/CCL2) Biomarker Activity (AID 2283073). Particulars: primary human keratinocytes with fibroblasts; actives raise or lower the signal. In a few lines: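 Keratinocytes and foreskin fibroblasts were co-cultured, dosed with chemical, and sampled 24 h later. MCP-1 was quantified by ELISA, and the endpoint was analyzed with bidirectional fitting using DMSO as negative control.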

Read-out in test [5]: Matrix Metallopeptidase 9 (MMP9), MMP9 (gene 4318)
The experiment in a line: BSK_KF3CT_MMP9: BioMAP Diversity Plus: KF3CT Assay for Matrix Metallopeptidase 9 (MMP9) Biomarker Activity (AID 2283074). The following applies: primary human keratinocytes with fibroblasts; actives raise or lower the signal. In a few lines: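 Values come from bidirectional fitting relative to DMSO of MMP-9 levels, which were measured by ELISA. Measurements were taken 24 h after chemical dosing of a keratinocyte and foreskin fibroblast co-culture.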

Read-out in test [6]: urokinase plasminogen activator (uPA), PLAU (gene 5328)
Put plainly: BSK_KF3CT_uPA: BioMAP Diversity Plus: KF3CT Assay for urokinase plasminogen activator (uPA) Biomarker Activity (AID 2283075). Particulars: primary human keratinocytes with fibroblasts; actives raise or lower the signal. In a few lines: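 Values derive from bidirectional fitting against DMSO controls. Keratinocyte/foreskin fibroblast co-cultures received chemical; 24 h later uPA was detected by ELISA, with SRB total-protein staining in parallel wells for overt cytotoxicity.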

Read-out in test [7]: CD40, CD40 (gene 958)
The experiment in a line: BSK_LPS_CD40: BioMAP Diversity Plus: LPS Assay for CD40 Biomarker Activity (AID 2283076). The following applies: primary human HUVEC with PBMC; actives raise or lower the signal. In a few lines: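 CD40 signal, measured by ELISA, is fitted in both directions relative to DMSO vehicle. The system is an LPS-driven human vascular primary co-culture of endothelial cells and PBMC, sampled 24 h after compound addition.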

Read-out in test [8]: E-selectin (Homo sapiens) (UniProt P16581)
The experiment in a line: BSK_LPS_Eselectin: BioMAP Diversity Plus: LPS Assay for Eselectin Biomarker Activity (AID 2283077). Particulars: primary human HUVEC with PBMC; actives raise or lower the signal. The method, boiled down: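 Signal of E-selectin, detected by ELISA, served as the endpoint; cells were umbilical vein endothelium with PBMC, read 24 h after treatment. DMSO defined baseline, and both increases and decreases were fitted.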

Read-out in test [9]: Interleukin-8 (IL8), CXCL8 (gene 3576)
The experiment in a line: BSK_LPS_IL8: BioMAP Diversity Plus: LPS Assay for Interleukin-8 (IL8) Biomarker Activity (AID 2283078). Particulars: primary human HUVEC with PBMC; actives raise or lower the signal. In a few lines:
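Endothelial cells and PBMC from human donors are co-cultured, treated with chemicals and LPS, then assayed for IL-8 by ELISA after 24 h. Parallel SRB staining (0.1% SRB after 10% TCA fixation, 560 nm) flags cytotoxicity.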

A short description of test [10]: BSK_LPS_SRB: Viability Assessment in the BioMAP Diversity Plus: LPS Assay (AID 2283079).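 Also: total protein by sulforhodamine B absorbance as a cytotoxicity measure; measured one day after compound addition; fitted in both directions against DMSO so loss or gain of signal counts.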 Particulars: primary human HUVEC with PBMC. The method, boiled down: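 Overt cytotoxicity was gauged by sulforhodamine B total-protein staining in a primary human vascular endothelial and mononuclear cell co-culture 24 h post-dosing. Activity was fitted in both directions relative to DMSO.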

Read-out in test [11]: Interleukin-1 alpha (IL1a), IL1A (gene 3552)
The experiment in a line: BSK_LPS_IL1a: BioMAP Diversity Plus: LPS Assay for Interleukin-1 alpha (IL1a) Biomarker Activity (AID 2283080). Particulars: primary human HUVEC with PBMC; actives raise or lower the signal. The method, boiled down: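 Measured: IL-1 alpha via ELISA at 24 h in LPS-activated human umbilical vein endothelium–PBMC co-culture. Baseline: DMSO, bidirectional fitting.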

Read-out in test [12]: Monocyte Chemoattractant Protein-1 (MCP1), CCL2 (gene 6347)
Put plainly: BSK_LPS_MCP1: BioMAP Diversity Plus: LPS Assay for Monocyte Chemoattractant Protein-1 (MCP1) Biomarker Activity (AID 2283081). The following applies: primary human HUVEC with PBMC; actives raise or lower the signal. In a few lines: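 LPS-stimulated HUVEC/PBMC co-culture; chemical, 24 h; MCP-1 by ELISA; bidirectional fit vs DMSO; cytotoxicity via SRB (0.1% stain, 10% TCA fix, 560 nm) in parallel wells.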

A short description of test [13]: BSK_LPS_PGE2: BioMAP Diversity Plus: LPS Assay for Prostaglandin E2 (PGE2) Biomarker Activity (AID 2283082).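 As to AC50: secreted prostaglandin E2 measured by ELISA in LPS-stimulated co-culture.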 Particulars: primary human HUVEC with PBMC; actives raise or lower the signal. In a few lines:
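PGE2 release measured by ELISA in an LPS-activated co-culture of human umbilical vein endothelial cells and peripheral blood mononuclear cells, read at 24 h post-dosing. DMSO served as baseline for bidirectional curve fitting.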

Read-out in test [14]: Macrophage colony-stimulating factor (MCSF), CSF1 (gene 1435)
The experiment in a line: BSK_LPS_MCSF: BioMAP Diversity Plus: LPS Assay for Macrophage colony-stimulating factor (MCSF) Biomarker Activity (AID 2283083). The following applies: primary human HUVEC with PBMC; actives raise or lower the signal. In a few lines:
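Compound is added to a human vascular primary co-culture of umbilical vein endothelium and blood mononuclear cells. After 24 h, M-CSF is quantified by ELISA. Signal changes are fitted in both directions against DMSO.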

Read-out in test [15]: Tissue Factor, F3 (gene 2152)
The experiment in a line: BSK_LPS_TissueFactor: BioMAP Diversity Plus: LPS Assay for Tissue Factor Biomarker Activity (AID 2283084). Particulars: primary human HUVEC with PBMC; actives raise or lower the signal. The method, boiled down: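 In this co-culture system of umbilical vein endothelium with PBMC, stimulated with LPS, cell-surface CD142 is detected by ELISA at 24 h. Endpoint values derive from bidirectional fitting, DMSO serving as baseline.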

Read-out in test [16]: Tumor necrosis factor (Homo sapiens) (UniProt P01375)
Put plainly: BSK_LPS_TNFa: BioMAP Diversity Plus: LPS Assay for Tumour Necrosis Factor alpha (TNFa) Biomarker Activity (AID 2283085). The following applies: primary human HUVEC with PBMC; actives raise or lower the signal. In a few lines: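 TNFa was quantified by ELISA in LPS-activated co-cultures of human endothelial cells and PBMC, 24 h post-dosing. Both increases and decreases versus DMSO were fitted.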

Read-out in test [17]: Vascular cell adhesion molecule 1 (VCAM1), VCAM1 (gene 7412)
The experiment in a line: BSK_LPS_VCAM1: BioMAP Diversity Plus: LPS Assay for Vascular cell adhesion molecule 1 (VCAM1) Biomarker Activity (AID 2283086). Particulars: primary human HUVEC with PBMC; actives raise or lower the signal. In a few lines: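 VCAM-1 quantified by ELISA in an LPS-activated co-culture of human endothelial cells and peripheral blood mononuclear cells, read 24 h post-treatment. Fitted in both directions versus DMSO; parallel SRB staining flags overt cytotoxicity.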

Read-out in test [18]: CD38, CD38 (gene 952)
The experiment in a line: BSK_SAg_CD38: BioMAP Diversity Plus: SAg Assay for CD38 Biomarker Activity (AID 2283087). Particulars: primary human HUVEC with PBMC; actives raise or lower the signal. In a few lines:
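CD38 quantified by ELISA (fluorescence) in a superantigen-activated endothelial cell–PBMC co-culture at 24 h post-dose. Activity fitted in both directions relative to DMSO; parallel SRB and Alamar Blue cytotoxicity read-outs.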

Read-out in test [19]: CD69, CD69 (gene 969)
The experiment in a line: BSK_SAg_CD69: BioMAP Diversity Plus: SAg Assay for CD69 Biomarker Activity (AID 2283089). The following applies: primary human HUVEC with PBMC; actives raise or lower the signal. In a few lines:
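HUVEC co-cultured with PBMC were dosed with chemical, and CD69 was measured by ELISA with fluorescence read-out 24 h later. Bidirectional curve fitting used DMSO as negative control and activity baseline.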

The source made the active and inactive calls. The calls were made as follows: active = hit-call score of the fitted dose curve at least 0.9, where 1 is the maximum; inactive = score below 0.9.

Chain of E-selectin (Homo sapiens) (P16581 whole entry, looked up): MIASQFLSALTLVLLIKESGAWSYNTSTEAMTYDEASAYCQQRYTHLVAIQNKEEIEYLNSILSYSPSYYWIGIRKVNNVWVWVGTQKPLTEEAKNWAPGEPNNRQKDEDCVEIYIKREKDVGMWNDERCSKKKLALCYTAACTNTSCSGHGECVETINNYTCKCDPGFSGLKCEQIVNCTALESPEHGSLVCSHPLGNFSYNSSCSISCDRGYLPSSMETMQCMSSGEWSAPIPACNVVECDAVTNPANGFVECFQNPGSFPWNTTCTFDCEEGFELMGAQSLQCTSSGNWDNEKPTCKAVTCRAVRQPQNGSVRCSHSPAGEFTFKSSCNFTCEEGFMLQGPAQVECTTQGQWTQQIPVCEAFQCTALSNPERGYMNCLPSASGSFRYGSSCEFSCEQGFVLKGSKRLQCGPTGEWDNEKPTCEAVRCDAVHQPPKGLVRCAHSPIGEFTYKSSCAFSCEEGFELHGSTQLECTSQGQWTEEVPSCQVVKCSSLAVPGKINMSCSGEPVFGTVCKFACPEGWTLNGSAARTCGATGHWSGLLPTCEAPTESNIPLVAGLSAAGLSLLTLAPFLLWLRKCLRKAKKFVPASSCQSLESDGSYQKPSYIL
Chain of Tumor necrosis factor (Homo sapiens) (P01375 whole entry, looked up): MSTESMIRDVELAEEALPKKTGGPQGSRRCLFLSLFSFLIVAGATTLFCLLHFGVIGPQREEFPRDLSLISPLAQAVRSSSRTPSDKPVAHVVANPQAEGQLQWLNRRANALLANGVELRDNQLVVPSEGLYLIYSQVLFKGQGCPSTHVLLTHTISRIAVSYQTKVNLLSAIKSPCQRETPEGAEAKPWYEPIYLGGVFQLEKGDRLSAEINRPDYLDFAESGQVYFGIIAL

Take `S=C1NCCN1`: the result in [1], in test [2], in [3], in [4], in [5] and in [6] was inactive. For the same compound, the result in test [7], in test [8], in test [9], in test [10], in [11] and in test [12] was inactive. Also, the outcome in test [13], in test [14], in test [15], in test [16], in test [17] and in test [18] was inactive. For the same compound, the result in [19] was inactive.

On to `CSc1nnc(C(C)(C)C)c(=O)n1N`, for which the outcome in test [1], in [2], in test [3], in test [4], in [5] and in test [6] was inactive. For the same compound, the outcome in [7], in test [8], in test [9], in test [10], in test [11] and in [12] was inactive. In addition, the result in test [13], in test [14], in test [15], in [16], in test [17] and in [18] was inactive. Besides, the result in [19] was inactive.

The term AC50 denotes the midpoint of the concentration-response curve, whichever way the signal moves. In the case of `CC(COc1ccc(Oc2ccccc2)cc1)Oc1ccccn1` (configuration not stated), the outcome in [1], in test [2], in [3], in test [4], in test [5] and in test [6] was inactive. Moreover, the result in test [8], in test [9], in test [10], in test [11], in test [12] and in test [14] was inactive. The result in test [15], in [16], in test [18] and in test [19] was inactive. Moreover, the AC50 in test [7] was 20 µM (active); in test [13] it was 3.97 µM (active); in test [17], 0.843 µM (active).
